Out of some 120,000 compounds screened, about 5,300 (4.4%) were called active. A call without a number means that no potency is given here. Roughly 22% stayed inconclusive and do not appear here. This is one part of a sample in which actives are shown more often than they occur. The call rests on the fitted dose curve; in most records, active means well fitted inhibition curve with a large enough effect; inconclusive means small, poorly fitted or top-dose-only effect; inactive means no such curve, though single readings can be large or run the other way.

From PubChem BioAssay AID1347417 (National Center for Advancing Translational Sciences (NCATS), 2020) come the findings set out here.
Potency means the concentration at half of the fitted maximal effect.

This assay is described as follows: qHTS Primary assay for Inhibitors of Plasmodium falciparum Dd2 growth in vitro. Further: nearly all actives have a fitted effect of over 65% in size. As to conditions: P. falciparum Dd2 growth, SYBR Green, 72 h; series mostly up to 28.9 µM. The method, boiled down:
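Infected erythrocytes (Dd2, 0.3% parasitemia, 2.5% hematocrit final) are added to compound in RPMI-1640/Albumax II medium, grown 72 h at 37C in low oxygen, then lysed with saponin/Triton-X containing SYBR Green and read by fluorescence.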
Regarding `CC(C)(C)CC(=O)N1CC[C@@H](CC(=O)O)[C@@H](CCN2CCN(c3ccc(F)cc3)CC2)C1`, the Potency result was “inactive”.
Under `O=C(NCCc1cn[nH]c1)[C@H]1CCC[C@@H](O)C1` stands “inactive”; under `Cn1cc(-c2ccccc2Oc2ccccc2)c2nc(CN3CCNC(=O)C3)cn2c1=O`, “inactive”; under `Cn1nccc1CN1CCc2nc(C3CC3)nc(-c3ccc(O)cc3)c2C1`, “inactive”.
The figure for `Oc1ccc(-c2nc(C3CC3)nc3c2CN(Cc2ccc(F)cc2)CC3)cc1` is 5.62 µM (active); for `Oc1ccc(-c2nc(C3CC3)nc3c2CCN(Cc2cccc(F)c2)CC3)cc1` it is “inactive”; for `O=C1OCC2(CCN(Cc3ccc(F)c(Cl)c3)C2)N1Cc1ccccn1` (stereo unspecified) it is “inactive”.
The entry for `C[C@@H](NC(=O)COc1ccccc1)c1c(-c2ccc(F)cc2)noc1C(=O)O` is “inactive”; for `Cc1cc(N2CCC(NC(=O)c3ccc(N(C)C)cc3)C2=O)ccc1F` (stereo unspecified) it is “inactive”; for `COc1ccccc1CNC(=O)CCn1c(=O)c2ccccc2n(CC(=O)Nc2cccc(Cl)c2)c1=O` it is “inactive”.
For `COc1ccc(NC(=O)Cn2c(=O)n(Cc3ccc(C(=O)NCc4ccccc4Cl)cc3)c(=O)c3ccccc32)cc1`, the Potency was 10 µM (active).
Under `Cc1ccc(Cn2c(=O)n(CCCC(=O)NCc3ccccc3Cl)c(=O)c3ccccc32)cc1` stands “inactive”; under `O=C(O)CCn1ncc2cc(OC3CCN(C(=O)C4CCCC4)CC3)ccc21`, “inactive”.
With `CCCCNC(=O)C1CCN(C(=O)c2nnn3c2COC(c2ccc(C)cc2)C3)CC1` (stereo unspecified), the Potency result is “inactive”.
Under `CCOc1cc(=O)n2c(c1C(=O)Nc1cc(Cl)ccc1F)CCCC2` stands “inactive”; under `Cc1noc2c(NC3CCCCC3)cc(-c3ccsc3)nc12`, “inactive”; under `Fc1ccc(CNC2(Cc3cc(-c4ccc(F)cc4)on3)COC2)cc1`, “inactive”.
Under `O=C1NCc2ccc(-c3cc4c(ccn4Cc4cccnc4)c(C4=CCOCC4)n3)cc21` stands “inactive”.
The entry for `OCc1cccc(-c2cc(C3=CCOCC3)c3cncn3c2)c1` is “inactive”; for `FC(F)(F)c1cccc(-c2cc(C3=CCOCC3)c3cncn3c2)c1` it is 14.1 µM (active).
Turning to `O=C(C1CCOCC1)N1CCC2(CC1)CC(N1CCCC1)CCO2` (stereo unspecified), the Potency entry is “inactive”.
The entry for `COC[C@H]1CCCN1C(=O)C(C)[C@@H]1CC[C@@]2(C)CC[C@H](NC(C)=O)[C@@H](C)[C@@H]2[C@H]1O` (stereo partly specified) is “inactive”.
`Cc1cccc(C(=O)N2C[C@@H](Oc3cccnc3)C[C@H]2C(=O)N2CCCC2)c1`: the Potency entry was “inactive”.
Under `Cc1cc(CNC(=O)C2CCCN(C3CCN(CCc4ccccc4)CC3)C2)on1` (stereo unspecified) stands “inactive”; under `O=C(NCC1CC1)C1CCCN(C2CCN(Cc3ccncc3)CC2)C1` (stereo unspecified), “inactive”.
`CCC(CC)C(=O)N1CCC(N2CCCC(C(=O)NCc3ccccc3)C2)CC1` (stereo unspecified): the Potency was 10 µM (active).
`O=C(NCCC1CCN(C(=O)Nc2ccccc2F)CC1)c1ccccc1`: the Potency entry was “inactive”.
For the molecule `O=[S+]([O-])(Nc1cccnc1)c1ccc2c(c1)OCCN(Cc1ccc(F)cc1)C2`, the Potency entry is “inactive”.
Consider `Cc1ccc(S(=O)(=O)Nc2nc3c(s2)C[C@@H]2[C@](C)(CO)[C@H](O)CC[C@@]2(C)[C@@H]3CC(=O)O)cc1`, for which the Potency entry was “inactive”.
Under `CCCCCC(=O)Nc1nc2c(s1)C[C@@H]1[C@](C)(CO)[C@H](O)CC[C@@]1(C)[C@@H]2CC(=O)N1CCC(C(N)=O)CC1` stands “inactive”.
Under `COCC(=O)Nc1nc2c(s1)C[C@@H]1[C@](C)(CO)[C@H](O)CC[C@@]1(C)[C@@H]2CC(=O)NCCN1CCOCC1` stands “inactive”.
`C=CCN(C)C(=O)C[C@@H]1c2nc(NC(=O)c3ccc(C(C)(C)C)cc3)sc2C[C@@H]2[C@](C)(CO)[C@H](O)CC[C@]21C`: the Potency was 3.98 µM (active).
The entry for `C=CCN(C)C(=O)[C@@H](C)C1CC[C@@]2(C)Cc3sc(Nc4c(Cl)cccc4Cl)nc3[C@@H](C)[C@@H]2[C@H]1O` (stereo partly specified) is “inactive”; for `CC1CCN(C(=O)C[C@@H]2c3nc(NC(=O)c4ccnc(Cl)c4)sc3C[C@@H]3[C@](C)(CO)[C@H](O)CC[C@]32C)CC1` it is 6.31 µM (active).
Consider `CN1CCC2(C1)CN(CC1CCOCC1)c1ccc(C(=O)NCCCn3ccnc3)cc12` (stereo unspecified), for which the Potency entry was “inactive”.
The entry for `c1ncc(CN2CCn3c(nnc3C3CCCNC3)C2)s1` (stereo unspecified) is “inactive”; for `Cc1nc(N)nc(C)c1CC(=O)N1CCC2(CC1)OCCCC2O` (stereo unspecified) it is “inactive”.
Under `COc1ccc(CNC(=O)c2ccc3c(O)c(S(=O)(=O)c4ccccc4)c(=O)[nH]c3c2)cc1` stands “inactive”; under `CC(C)c1ccc(NC(=O)c2ccc3c(O)c(S(=O)(=O)c4ccccc4)c(=O)[nH]c3c2)cc1`, 11.2 µM (active); under `Cc1ccc(C(=O)Nc2ccc3[nH]c(=O)c(=O)[nH]c3c2)cc1`, “inactive”.
Regarding `COc1cccc([S+](=O)([O-])N2CCC3(C2)C(=NC2CCCCC2)NC(=O)N3c2cccnc2)c1` (stereo unspecified), the Potency entry was “inactive”.
Take `N#Cc1ccc(S(=O)(=O)N2CC(n3cc(C(=O)NCc4ccccc4)nn3)C2)cc1`: the Potency result is “inactive”.
The figure for `Cc1ccc(NC(=O)N2CC[C@H]3C(=O)NCCCCCN(Cc4cccnc4)[C@@H]3C2)cc1C` is 8.91 µM (active).
The entry for `O=C1NCCCCCCN(Cc2ccncc2)[C@@H]2CN(C(=O)Nc3ccc4c(c3)OCCO4)CC[C@@H]12` is “inactive”; for `O=C1NCCCCCN(Cc2cccnc2)[C@@H]2CN(C(=O)C3CCCCC3)CC[C@@H]12` it is “inactive”.
Regarding `O=C(NCc1ccco1)N1CC2CC(C1)[C@H]1CCCC(=O)N1C2` (stereo partly specified), the Potency entry was “inactive”.
Take `O=C([C@@H]1CCCN1C1CCNCC1)N1CCN(Cc2cccnc2)CC1`: the Potency entry was “inactive”.
Under `COCC1CN(C(C)=O)CC12CCN(Cc1cccc(C#N)c1)CC2` (stereo unspecified) stands “inactive”.
For the molecule `CCOc1cccc(CN2CCC3(CC2)CN(C)CC3COC)c1` (stereo unspecified), the Potency is 4.47 µM (active).
For `COCC1CN(C(C)=O)CC12CCN(C(=O)NCc1cccc(OC)c1)CC2` (stereo unspecified), the Potency entry was “inactive”.
`CN1C(=O)c2[nH]nc(-c3ccc(F)cc3)c2C1c1ccccn1` (stereo unspecified): the Potency entry is “inactive”.
Regarding `CCOc1ccc(-c2n[nH]c3c2C(c2ccccc2OC)N(c2ccc(Br)cc2)C3=O)cc1` (stereo unspecified), the Potency is 10 µM (active).
As to `Cc1ccc(-n2c(C3CCN(C(=O)c4ccccc4C(F)(F)F)CC3)n[nH]c2=O)cc1`, the Potency entry was “inactive”.
As for `CC(=O)Nc1cccc(NC(=O)C2CC(=O)N(c3n[nH]c4ccccc34)C2)c1` (stereo unspecified), the Potency result is “inactive”.
The entry for `O=c1n(CC2CC2)nc2n1CCC(NS(=O)(=O)Cc1ccccc1)CC2` (stereo unspecified) is “inactive”; for `CC(=O)c1cc(CN2CCn3nc(C(O)c4ccnn4C)cc3C2)cs1` (stereo unspecified) it is “inactive”.
